Only some compounds are listed: those with a hit (about 5.7% of all), similar ones and a draw of the others.
A549 viability: Nrf2 qHTS screen for inhibitors: counterscreen for cytotoxicity; AID 504648, 2011; 0.16% of 390,000 active; A549 ARE-Fluc cells, CellTiter-Fluor viability, 18-24 h; Potency, µM (top dose mostly 46 µM), for the others: at the top dose activity change, negative = cytotoxicity, most hits filed as inhibitors; also: potency is read from the fitted curve at half-maximal effect
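Cytotoxicity counterscreen: CellTiter-Fluor fluorescence was measured in A549 ARE_Fluc cells after 18-24 h of compound exposure in a concentration series. The subsequent BugLite luminescent read reports ARE-luciferase activity.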
KB-V1 cytotox: qHTS assay for MDR1-selective chemotherapeutics: Primary screen using the drug-selected MDR subline cells KB-V1; Potency, µM (highest dose often 46.1 µM), most hits filed as cytotoxic; KB-V1 MDR cells viability, CellTiter-Glo, 72 h; 3.4% of 400,000 active; AID 1347076, 2019; also: potency is read from the fitted curve at half-maximal effect; nearly all actives have a fitted effect of over 60% in size
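Potencies derive from concentration-effect curves fitted to normalized luminescence (CellTiter-Glo) of KB-V1 cells treated for 72 h at 37 degrees C in phenol-red-free DMEM containing 10% FBS.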
KB-3-1 cytotox: qHTS assay for MDR1-selective chemotherapeutics: Primary screen using the parental adenocarcinoma cell KB-3-1 | 1.4% of 400,000 active | Potency, µM (top dose mostly 46.1 µM), usual class: cytotoxic | KB-3-1 viability, CellTiter-Glo ATP luminescence, 72 h | AID 1347075, 2019; also: potency is read from the fitted curve at half-maximal effect; nearly all actives have a fitted effect of over 60% in size
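Here the drug-naive KB-3-1 line serves as comparator for MDR sub-line selectivity; cells received compound titrations, 72 h at 37 °C, then CellTiter-Glo readout.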
PI4K2A inh: qHTS for small molecular inhibitors of PI4K2A | Phosphatidylinositol 4-kinase type 2-alpha (Homo sapiens), Q9BTU6 | purified PI4K2A, ADP-Glo luminescence, 1 h; hits give low values | activity change, negative = inhibition, % at 76.9 µM | 0.13% of 420,000 active | AID 1346378, 2018; in the data active = activity change below about -50%; inconclusive = mostly about -30% to -49%;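 also: -100% = wells without enzyme as full effect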
Target sequence (Q9BTU6 whole entry, looked up): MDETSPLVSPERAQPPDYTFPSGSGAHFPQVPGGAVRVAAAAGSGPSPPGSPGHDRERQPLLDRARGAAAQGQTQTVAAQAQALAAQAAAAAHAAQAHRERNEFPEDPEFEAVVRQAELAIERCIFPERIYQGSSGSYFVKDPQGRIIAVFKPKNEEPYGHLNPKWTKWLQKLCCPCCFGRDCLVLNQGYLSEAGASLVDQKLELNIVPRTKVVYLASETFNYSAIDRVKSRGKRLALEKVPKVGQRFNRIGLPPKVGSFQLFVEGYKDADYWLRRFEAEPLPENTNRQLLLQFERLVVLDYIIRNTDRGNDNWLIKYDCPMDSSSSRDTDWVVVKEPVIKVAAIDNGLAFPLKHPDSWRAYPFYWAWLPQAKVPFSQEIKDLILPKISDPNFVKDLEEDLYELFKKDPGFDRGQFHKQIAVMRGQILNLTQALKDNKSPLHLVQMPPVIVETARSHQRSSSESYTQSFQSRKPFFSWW
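In this quantitative HTS, ADP production by PI4K2A was quantified luminescently after 1 h at ambient temperature; 100 microM adenosine served as plate-quality control.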
Nrf2 inh: Nrf2 qHTS screen for inhibitors | A549 ARE-Fluc reporter, luciferase luminescence, 18-24 h | 2.1% of 360,000 active | Potency, µM (doses to about 46 µM), for the others: at the top dose activity change, negative = inhibition, hits mostly inhibitors; also: potency is read from the fitted curve at half-maximal effect; nearly all actives have a fitted effect of over 60% in size
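Quantitative HTS in A549 cells stably bearing an antioxidant response element-firefly luciferase construct. Inhibition of Nrf2-driven transcription was scored by luminescence after 18-24 h of compound exposure at 37 °C.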
Giardia killer: Small Molecules that selectively kill Giardia lamblia: qHTS | activity change, % at 7.66 µM, hits read low | 0.15% of 340,000 active | AID 540267, 2011 | Giardia lamblia trophozoite viability; in the data active = activity change below about -80%; inconclusive = between about -30% and that limit;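 also: parasites exposed to compound for two days anaerobically before the ATP read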
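Media and compound were dispensed first, then trophozoites at 100 cells/well; plates sat 48 hrs at 37 deg C without oxygen before ATP luminescence reagent was added and read after 15-30 min at room temperature.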
* marks the source's active call; other numbers are inactive results; i = inactive; ? = inconclusive; / = no result shown. Unless noted, calls follow the shape of the dose curve; as a rule, active = well fitted curve in the direction sought with a large enough effect; inconclusive = small, poorly fitted or top-dose-only effect, or another doubt; inactive = no such curve, though single readings can be large; an effect the other way counts as inactive or inconclusive. Unless noted, % is scaled to controls: 0 for no effect and ±100 for the full control effect.

SMILES	A549 viability	KB-V1 cytotox	KB-3-1 cytotox	PI4K2A inh	Nrf2 inh	Giardia killer
Cc1ccc(NC(=O)CNc2ccc(Cl)c(Cl)c2)cc1S(=O)(=O)N(C)C	?	21µM*	?	2	12µM*	-1
COc1ccc(C(=O)Nc2ccc(S(=O)(=O)Nc3nccnc3OC)cc2)cc1	4%	18µM*	?	-19	-7%	17
CCOc1ccc(NS(=O)(=O)c2cc(NC(=O)c3ccc(C)cc3)ccc2Cl)cc1	?	0.82µM*	?	1	?	6
COc1cccc(C2=CC(c3cccs3)n3nnnc3N2)c1 (stereo not given)	-18%	?	5.2µM*	1	26%	-18
CCCn1c(=O)c(C(=O)NCc2cccnc2)c(O)c2ccccc21	-1%	10µM*	i	-1	-29%	-11
CCOC(=O)c1sc(NC(=O)CSc2nnc(C(C)C)n2C)nc1C	-17%	23µM*	i	-8	-19%	4
COc1ccccc1OCC(=O)Nc1ccc(CSc2ccccc2)cc1C	-15%	i	i	3	10µM*	-8
COc1cc2nc(NCCc3cccc(C)c3)n3nc(-c4ccccc4)nc3c2cc1OC	5%	i	i	5	4%	/
COc1ccc(-c2cnc3c(NC=O)cc(-c4ccc(F)cc4)cn23)cc1OC	/	?	0.21µM*	-6	/	/
COc1ccccc1CNC(=O)C/C(C)=N/NC(=O)COc1ccc(C)cc1Br	2%	i	23µM*	1	5%	10
O=[N+]([O-])c1ccc(SNc2ccccc2)c([N+](=O)[O-])c1	-14%	23µM*	i	8	-15%	-10
CC(NC(=O)Nc1nnc(C(F)(F)F)s1)(C(F)(F)F)C(F)(F)F	16µM*	i	13µM*	-1	5.2µM*	4
N#Cc1c(N)nc2c(c1-c1ccccc1)CCC2	-12%	10µM*	?	-3	15%	-9
Cc1ccc2nc(CSc3nnc(-c4ccco4)o3)cc(=O)n2c1	/	i	i	-4	11%	14
O=C(NCCSCc1ccco1)c1ccc(CN2CCOCC2)cc1	-2%	i	i	1	?	-2
N#CC(c1ccccc1)c1ccc2c(C(F)(F)F)cc(C(F)(F)F)nc2n1 (stereo not given)	?	i	?	-10	26µM*	-12
C(=C\c1ccccc1)/CSc1nnc(-c2ccccn2)n1Cc1ccco1	?	?	5.8µM*	-11	-15%	-6
COc1cc(C(=O)NCCCNc2nc3cc(C)cc(C)c3cc2C#N)cc(OC)c1OC	4%	5.8µM*	?	2	-2%	-7
COC(=O)c1c(C)[nH]c(C(=O)C(C)OC(=O)C2=NNC(=O)CC2)c1C (stereo not given)	-3%	5.8µM*	?	1	2%	-2
COC(=O)[C@H](C)NS(=O)(=O)C1CC1	/	i	i	/	/	/
COc1ccc(-c2nc(CSc3nnc(C)n4c3cc3sccc34)c(C)o2)cc1	3%	/	/	-4	6%	/
CCCC#Cc1ccc(CC[C@H]2O[C@H]3CC[C@H](CO)O[C@H]3C[C@H]2NC(=O)CN2CCOCC2)cc1	/	/	/	-9	/	/
COc1cc(Cn2c3ccc(NC(=O)NCc4ccc(F)cc4)cc3c(=O)n2C)ccc1F	/	i	9.2µM*	-2	/	/
Cc1cccc(C(C)C)c1-n1nnnc1-c1ccccc1	4%	i	i	1	-2%	15
Cc1ccc(CNc2ncnc3ccc(-c4ccc5c(c4)OCO5)cc23)s1	6%	/	/	/	3%	/
SMILES	A549 viability	KB-V1 cytotox	KB-3-1 cytotox	PI4K2A inh	Nrf2 inh	Giardia killer
COCCn1c(-c2ccccc2)csc1=Nc1cccnc1	5%	?	?	1	-7%	-3
O=C(c1ccncc1)N1CCC(Oc2cccnc2)CC1	/	/	/	-3	/	/
CN(C)CCCNc1c2c(nc3ccccc13)CCC2	13µM*	i	?	-1	5%	10
O=C(NCC1CCCO1)C(c1cccs1)N(C(=O)c1ccc(-c2ccccc2)[nH]1)C1CCCC1 (stereo not given)	-2%	?	i	-1	-4%	-21
CCn1c(NCc2cc(Br)ccc2NS(=O)(=O)c2ccc(C)cc2)nc2ccccc21	-8%	18µM*	?	-1	/	-17
Oc1ccccc1-c1cc(-c2cccc(F)c2)n[nH]1	-6%	?	?	-1	?	-6
Cc1ccc(C(=O)Nc2sc3c(c2C(=O)O)CCCC3)o1	?	?	?	-4	?	4
CCCCN1CN2Cc3cc(OC)ccc3C2CS1(=O)=O (stereo not given)	/	/	/	-1	/	/
N#CC1=C(N)N2C(=C(C#N)C1c1ccc(Br)cc1)Nc1ccccc12 (stereo not given)	?	i	i	-3	12µM*	-8
C[C@@H]1Cc2cc(O)cc(O)c2C(=O)O1	/	/	/	-1	/	/
COc1ccc2c(c1)CCCN2C(=O)C1CCCN(S(=O)(=O)c2ccc(Cl)s2)C1 (stereo not given)	/	/	/	0	/	/
Cc1ccc(C(=O)CC(SCC(=O)O)c2ccc([N+](=O)[O-])cc2)cc1 (stereo not given)	19%	i	i	8	?	-20
CC(C)c1ccc(C(O)P(=O)(OC2CCCCC2)OC2CCCCC2)cc1 (stereo not given)	?	?	?	-4	16µM*	-10
Cc1cc(C)cc(OCC(=O)NNC(=O)c2ccccn2)c1	-25%	i	?	-20	10µM*	14
COc1cc(C2Nc3ccc4ncccc4c3C3=C2C(=O)CCC3)ccc1O (stereo not given)	?	i	3.3µM*	11	-9%	17
C(=Nc1cccnc1)c1ccc2ccccc2n1	/	i	i	/	/	/
O=C(N/N=C/c1ccccc1[N+](=O)[O-])c1ccc(COc2ccccc2-c2ccccc2)cc1	13%	2.1µM*	?	-1	-3%	-12
CCOc1cc(CNC(=O)c2ccc3nc(C(C)C)oc3c2)cc(OCC)c1OCC	0%	i	i	4	/	/
Cc1ccc(Cl)cc1NC(=S)N/N=C/c1cccc2ccccc12	1%	2.1µM*	5.8µM*	3	-1%	-6
C=C1C=C(C(F)F)n2ncc(C(=O)NCc3ccc(F)cc3)c2N1	/	i	i	/	/	/
